PMC7862700, “An all-to-all approach to the identification of sequence-specific readers for epigenetic DNA modifications on cytosine”

Tests used:
Assay in all cases: DAPPL (digital affinity profiling via proximity ligation, sequencing); 10 mM Tris-HCl pH 7.5, 50 mM NaCl, 1 mM DTT, 4% glycerol, room temperature, 30 min; GST-TFs on glutathione beads, 16-mer random dsDNA library, 0.1% formaldehyde crosslink after washing; high values mean tight binding
EHF = biological target: T1, EHF (Homo sapiens, UniProt Q9NZC4 1-300); conditions: protein: recombinant; tags: N-terminal GST; dsDNA, one strand shown
T1 sequence: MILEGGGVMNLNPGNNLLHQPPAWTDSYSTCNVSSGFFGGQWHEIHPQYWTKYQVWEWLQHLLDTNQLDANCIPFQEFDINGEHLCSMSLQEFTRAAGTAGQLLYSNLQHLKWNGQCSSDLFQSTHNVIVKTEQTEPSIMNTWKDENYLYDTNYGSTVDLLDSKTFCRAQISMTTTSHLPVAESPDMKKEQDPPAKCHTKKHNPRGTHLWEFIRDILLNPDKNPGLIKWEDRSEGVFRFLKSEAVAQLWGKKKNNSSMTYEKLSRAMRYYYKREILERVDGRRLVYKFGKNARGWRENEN
How it was run: (§1)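 Binding signal is each hexamer's read frequency for a factor divided by its frequency in the tag-only sample. The factors were GST-fused human transcription factors from yeast, captured on glutathione beads, DNA-barcoded and pooled with that sample. Pools were incubated with 200 nmole of a random double-stranded 16-mer DNA library in Tris/NaCl/DTT/glycerol buffer at room temperature for 30 min, then washed, crosslinked with 0.1% formaldehyde, proximity-ligated with BsaI/T4 ligase (1 h, 37 °C), PCR-amplified and sequenced on an Illumina NextSeq500.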

HSF1 = HSF1 (Homo sapiens, UniProt Q00613 1-529); conditions: protein: recombinant; tags: N-terminal GST; chain copies: 3; dsDNA, one strand shown
How it was run: as §1

SPIC = biological target: T2, SPIC (Homo sapiens, UniProt Q8N5J4 1-248); conditions: protein: recombinant; tags: N-terminal GST; dsDNA, one strand shown
T2 sequence: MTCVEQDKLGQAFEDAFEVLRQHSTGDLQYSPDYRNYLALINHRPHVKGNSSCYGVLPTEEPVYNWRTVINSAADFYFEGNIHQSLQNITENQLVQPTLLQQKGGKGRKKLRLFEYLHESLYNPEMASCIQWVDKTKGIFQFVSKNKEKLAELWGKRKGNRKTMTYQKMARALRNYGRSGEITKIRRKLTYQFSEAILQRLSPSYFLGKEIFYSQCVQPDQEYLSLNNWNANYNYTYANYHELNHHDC
How it was run: as §1

ELK3 = biological target: T3, ELK3 (Homo sapiens, UniProt P41970 1-407); conditions: protein: recombinant; tags: N-terminal GST; dsDNA, one strand shown
T3 sequence: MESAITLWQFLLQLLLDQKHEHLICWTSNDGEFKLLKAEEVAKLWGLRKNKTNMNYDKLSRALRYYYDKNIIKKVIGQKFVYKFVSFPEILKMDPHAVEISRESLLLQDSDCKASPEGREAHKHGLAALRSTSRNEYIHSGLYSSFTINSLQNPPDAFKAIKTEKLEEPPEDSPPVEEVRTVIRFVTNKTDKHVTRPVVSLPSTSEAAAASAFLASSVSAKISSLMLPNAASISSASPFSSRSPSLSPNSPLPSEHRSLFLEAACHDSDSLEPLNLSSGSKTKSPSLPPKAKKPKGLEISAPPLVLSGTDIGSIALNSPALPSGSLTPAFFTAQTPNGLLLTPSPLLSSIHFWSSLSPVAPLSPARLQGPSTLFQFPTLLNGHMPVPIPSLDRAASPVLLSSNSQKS
How it was run: as §1

ELK4 = biological target: T4, ELK4 (Homo sapiens, UniProt P28324-2 1-405); conditions: protein: recombinant; tags: N-terminal GST; dsDNA, one strand shown
T4 sequence: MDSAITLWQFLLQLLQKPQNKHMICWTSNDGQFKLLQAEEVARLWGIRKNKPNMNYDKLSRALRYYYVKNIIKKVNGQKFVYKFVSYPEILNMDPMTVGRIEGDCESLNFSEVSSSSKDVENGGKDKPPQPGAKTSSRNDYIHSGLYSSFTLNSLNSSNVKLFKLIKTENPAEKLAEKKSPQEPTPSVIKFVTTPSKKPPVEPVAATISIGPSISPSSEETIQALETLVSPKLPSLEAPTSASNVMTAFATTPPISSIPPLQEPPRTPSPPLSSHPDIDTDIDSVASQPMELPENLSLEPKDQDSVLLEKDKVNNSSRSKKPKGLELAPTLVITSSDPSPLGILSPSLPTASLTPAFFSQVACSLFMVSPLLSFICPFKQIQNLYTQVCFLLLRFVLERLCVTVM
How it was run: as §1

CRX = CRX (Homo sapiens, UniProt O43186 1-299); conditions: protein: recombinant; tags: N-terminal GST; dsDNA, one strand shown
How it was run: as §1

ELF5 = biological target: T5, ELF5 (Homo sapiens, UniProt Q9UKW6-2 1-255); conditions: protein: recombinant; tags: N-terminal GST; dsDNA, one strand shown
T5 sequence: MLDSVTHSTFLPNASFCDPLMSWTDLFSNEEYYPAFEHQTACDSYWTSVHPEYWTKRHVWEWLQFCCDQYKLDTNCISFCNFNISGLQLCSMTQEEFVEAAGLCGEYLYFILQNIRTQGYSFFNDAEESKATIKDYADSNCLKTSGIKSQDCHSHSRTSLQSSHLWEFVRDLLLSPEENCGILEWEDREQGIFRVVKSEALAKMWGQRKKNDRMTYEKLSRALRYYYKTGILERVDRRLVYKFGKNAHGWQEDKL
How it was run: as §1

ELK1 = biological target: T6, ELK1 (Homo sapiens, UniProt P19419 1-428); conditions: protein: recombinant; tags: N-terminal GST; dsDNA, one strand shown
T6 sequence: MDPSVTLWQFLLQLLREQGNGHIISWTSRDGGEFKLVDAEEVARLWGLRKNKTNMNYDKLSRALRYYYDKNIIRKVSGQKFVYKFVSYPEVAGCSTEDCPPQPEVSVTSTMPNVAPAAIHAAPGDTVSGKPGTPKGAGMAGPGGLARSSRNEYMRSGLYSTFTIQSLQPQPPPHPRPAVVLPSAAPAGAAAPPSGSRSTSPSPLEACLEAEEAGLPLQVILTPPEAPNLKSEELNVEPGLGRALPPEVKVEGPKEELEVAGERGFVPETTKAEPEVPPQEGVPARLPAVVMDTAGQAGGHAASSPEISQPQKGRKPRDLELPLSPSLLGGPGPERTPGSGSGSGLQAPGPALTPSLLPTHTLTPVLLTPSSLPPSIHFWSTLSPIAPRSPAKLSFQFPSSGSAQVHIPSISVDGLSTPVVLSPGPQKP
How it was run: as §1

SPI1 = SPI1 (Homo sapiens, UniProt P17947 1-270); conditions: protein: recombinant; tags: N-terminal GST; dsDNA, one strand shown
How it was run: as §1

ELF4 = ELF4 (Homo sapiens, UniProt Q99607 1-663); conditions: protein: recombinant; tags: N-terminal GST; dsDNA, one strand shown
How it was run: as §1

ETV3L = biological target: T7, ETV3L (Homo sapiens, UniProt Q6ZN32 1-361); conditions: protein: recombinant; tags: N-terminal GST; dsDNA, one strand shown
T7 sequence: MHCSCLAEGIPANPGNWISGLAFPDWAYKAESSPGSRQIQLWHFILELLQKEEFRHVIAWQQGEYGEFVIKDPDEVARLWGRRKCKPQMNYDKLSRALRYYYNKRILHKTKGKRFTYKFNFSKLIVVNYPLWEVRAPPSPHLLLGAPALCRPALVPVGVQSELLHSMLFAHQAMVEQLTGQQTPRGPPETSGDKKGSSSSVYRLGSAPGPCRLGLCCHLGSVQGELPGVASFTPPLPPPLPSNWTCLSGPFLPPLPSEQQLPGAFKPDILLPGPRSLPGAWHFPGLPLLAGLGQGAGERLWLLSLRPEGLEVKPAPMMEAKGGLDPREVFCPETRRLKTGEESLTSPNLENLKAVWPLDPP
How it was run: as §1

ETS2 = biological target: T8, ETS2 (Homo sapiens, UniProt P15036 1-469); conditions: protein: recombinant; tags: N-terminal GST; dsDNA, one strand shown
T8 sequence: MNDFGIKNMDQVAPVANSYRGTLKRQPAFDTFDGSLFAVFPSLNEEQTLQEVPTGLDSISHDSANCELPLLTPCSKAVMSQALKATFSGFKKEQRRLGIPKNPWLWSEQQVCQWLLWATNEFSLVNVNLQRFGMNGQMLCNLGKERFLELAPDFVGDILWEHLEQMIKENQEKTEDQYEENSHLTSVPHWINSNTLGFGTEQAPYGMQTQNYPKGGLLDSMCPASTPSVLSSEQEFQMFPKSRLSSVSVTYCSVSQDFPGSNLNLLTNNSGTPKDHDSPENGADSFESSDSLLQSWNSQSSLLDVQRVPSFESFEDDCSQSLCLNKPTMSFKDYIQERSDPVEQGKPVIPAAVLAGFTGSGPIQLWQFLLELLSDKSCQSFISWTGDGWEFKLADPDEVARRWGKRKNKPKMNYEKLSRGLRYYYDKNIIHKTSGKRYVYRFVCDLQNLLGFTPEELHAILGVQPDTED
How it was run: as §1

SPDEF = biological target: T9, SPDEF (Homo sapiens, UniProt O95238 1-335); conditions: protein: recombinant; tags: N-terminal GST; dsDNA, one strand shown
T9 sequence: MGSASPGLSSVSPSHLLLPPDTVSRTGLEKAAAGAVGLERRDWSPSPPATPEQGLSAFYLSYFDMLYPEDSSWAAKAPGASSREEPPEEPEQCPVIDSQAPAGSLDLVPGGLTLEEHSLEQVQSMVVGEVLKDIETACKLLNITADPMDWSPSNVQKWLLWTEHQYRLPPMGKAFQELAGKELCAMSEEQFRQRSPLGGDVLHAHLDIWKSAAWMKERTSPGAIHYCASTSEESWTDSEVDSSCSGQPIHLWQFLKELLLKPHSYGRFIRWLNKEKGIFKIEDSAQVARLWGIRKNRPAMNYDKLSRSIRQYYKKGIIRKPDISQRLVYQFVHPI
How it was run: as §1

ETV6 = ETV6 (Homo sapiens, UniProt P41212 1-452); conditions: protein: recombinant; tags: N-terminal GST; dsDNA, one strand shown
How it was run: as §1

Sequence of HSF1 (Q00613 whole entry): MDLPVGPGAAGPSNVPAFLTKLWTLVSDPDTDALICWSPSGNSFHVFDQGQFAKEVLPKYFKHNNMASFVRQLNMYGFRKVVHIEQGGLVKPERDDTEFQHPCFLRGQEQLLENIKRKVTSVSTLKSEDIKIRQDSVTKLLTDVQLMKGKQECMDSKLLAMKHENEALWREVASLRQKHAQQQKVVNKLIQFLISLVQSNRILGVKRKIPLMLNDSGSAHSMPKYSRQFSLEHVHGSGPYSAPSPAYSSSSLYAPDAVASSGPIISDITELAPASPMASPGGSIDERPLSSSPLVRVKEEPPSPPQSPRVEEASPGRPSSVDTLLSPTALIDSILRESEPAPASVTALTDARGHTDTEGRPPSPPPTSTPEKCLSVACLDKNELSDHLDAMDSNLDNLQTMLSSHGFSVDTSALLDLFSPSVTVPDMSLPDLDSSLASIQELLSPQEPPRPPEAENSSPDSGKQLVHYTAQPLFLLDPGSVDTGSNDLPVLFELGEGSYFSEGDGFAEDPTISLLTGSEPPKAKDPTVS
Sequence of CRX (O43186 whole entry): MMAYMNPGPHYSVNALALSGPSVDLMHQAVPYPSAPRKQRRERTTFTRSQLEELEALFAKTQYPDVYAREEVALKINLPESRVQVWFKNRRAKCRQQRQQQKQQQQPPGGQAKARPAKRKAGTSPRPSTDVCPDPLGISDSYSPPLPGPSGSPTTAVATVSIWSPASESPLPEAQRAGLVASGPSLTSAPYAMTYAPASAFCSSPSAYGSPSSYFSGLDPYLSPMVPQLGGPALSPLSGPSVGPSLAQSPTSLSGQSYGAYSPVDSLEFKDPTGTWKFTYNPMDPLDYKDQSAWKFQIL
Sequence of ETV6 (P41212 whole entry): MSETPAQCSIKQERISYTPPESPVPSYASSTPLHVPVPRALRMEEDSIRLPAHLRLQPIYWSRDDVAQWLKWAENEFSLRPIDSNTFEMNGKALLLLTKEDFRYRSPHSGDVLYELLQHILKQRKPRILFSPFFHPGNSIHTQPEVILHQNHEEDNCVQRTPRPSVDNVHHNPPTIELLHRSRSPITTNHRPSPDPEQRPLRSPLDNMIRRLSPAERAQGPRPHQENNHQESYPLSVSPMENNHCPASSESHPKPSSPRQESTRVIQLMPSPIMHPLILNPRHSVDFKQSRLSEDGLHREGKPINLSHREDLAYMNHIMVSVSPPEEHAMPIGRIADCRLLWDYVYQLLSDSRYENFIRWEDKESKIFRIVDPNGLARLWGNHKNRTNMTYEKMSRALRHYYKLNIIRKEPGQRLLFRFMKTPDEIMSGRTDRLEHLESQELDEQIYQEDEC
Sequence of ELF4 (Q99607 whole entry): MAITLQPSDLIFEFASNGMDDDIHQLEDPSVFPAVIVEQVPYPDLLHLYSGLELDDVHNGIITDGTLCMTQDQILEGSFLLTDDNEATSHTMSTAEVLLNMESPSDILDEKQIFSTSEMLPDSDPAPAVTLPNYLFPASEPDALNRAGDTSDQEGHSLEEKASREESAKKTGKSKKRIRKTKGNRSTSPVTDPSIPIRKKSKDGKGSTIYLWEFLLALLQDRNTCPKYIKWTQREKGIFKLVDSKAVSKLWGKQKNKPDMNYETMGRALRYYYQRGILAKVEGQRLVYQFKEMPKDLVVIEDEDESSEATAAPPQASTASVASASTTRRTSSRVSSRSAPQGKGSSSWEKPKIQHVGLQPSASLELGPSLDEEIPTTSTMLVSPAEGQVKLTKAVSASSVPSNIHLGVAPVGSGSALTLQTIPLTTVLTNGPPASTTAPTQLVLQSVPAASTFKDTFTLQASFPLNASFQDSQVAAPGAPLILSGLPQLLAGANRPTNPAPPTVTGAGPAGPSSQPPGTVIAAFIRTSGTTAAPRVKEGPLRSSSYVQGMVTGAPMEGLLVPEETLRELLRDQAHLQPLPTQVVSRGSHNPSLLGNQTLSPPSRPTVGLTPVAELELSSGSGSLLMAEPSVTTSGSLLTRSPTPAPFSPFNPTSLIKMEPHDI

For CTAGGA, the binding signal (EHF) was 1.01 fold enrichment (6-mer frequency, TF over GST control), the binding signal (HSF1) was 1.08 fold enrichment (6-mer frequency, TF over GST control) and the binding signal (SPIC) was 1.01 fold enrichment (6-mer frequency, TF over GST control).

In the case of AGATAT, the binding signal (ELK3) is reported as 1 fold enrichment (6-mer frequency, TF over GST control), the binding signal (HSF1) is reported as 1.1 fold enrichment (6-mer frequency, TF over GST control) and the binding signal (ELK4) is reported as 1.04 fold enrichment (6-mer frequency, TF over GST control). For the same sequence, the binding signal (CRX) was 1.06 fold enrichment (6-mer frequency, TF over GST control) and the binding signal (ELF5) was 1.06 fold enrichment (6-mer frequency, TF over GST control).

In the case of AGATTA, the binding signal (ELK1) is reported as 1.02 fold enrichment (6-mer frequency, TF over GST control), the binding signal (EHF) is reported as 1.03 fold enrichment (6-mer frequency, TF over GST control) and the binding signal (SPI1) is reported as 1.01 fold enrichment (6-mer frequency, TF over GST control). The binding signal (ELK3) was 1.03 fold enrichment (6-mer frequency, TF over GST control), the binding signal (HSF1) was 2.62 fold enrichment (6-mer frequency, TF over GST control) and the binding signal (ELF4) was 1.05 fold enrichment (6-mer frequency, TF over GST control). The binding signal (ELK4) was 1.05 fold enrichment (6-mer frequency, TF over GST control), the binding signal (CRX) was 4.03 fold enrichment (6-mer frequency, TF over GST control) and the binding signal (ETV3L) was 1.02 fold enrichment (6-mer frequency, TF over GST control). For the same sequence, the binding signal (ETS2) was 1 fold enrichment (6-mer frequency, TF over GST control), the binding signal (SPDEF) was 1.05 fold enrichment (6-mer frequency, TF over GST control) and the binding signal (ETV6) was 1.04 fold enrichment (6-mer frequency, TF over GST control).
